Values joined by “and” are separate entries in the source; they are usually repeats but may differ in a detail not shown here. Equal values may be shown once. Results filed as inconclusive are left out. Active and inactive are the calls of the source. Unless noted, calls come from the whole dose curve; as a rule, active = well fitted curve in the direction sought with a large enough effect; inconclusive = small, poorly fitted or top-dose-only effect, or another doubt; inactive = no such curve, though single readings can be large; an effect the other way counts as inactive or inconclusive.
What was measured:
[1] = Cell Viability - Hek293 (AID 427;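 active = compounds whose dose-response curve shows a full or clear partial loss of cell viability, called from curve shape rather than a numeric limit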;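 note: potency is the fitted concentration of half-maximal effect; cells exposed to compound for 40 hours at 37 °C before reading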); conditions: qHTS
Method in brief: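 Luminescent ATP content (CellTiter-Glo, 20 min at room temperature) was measured after a 40 hr, 37 °C compound exposure of HEK293 cells. AC50 values came from Hill-equation fits of qHTS concentration-response data normalized to DMSO and 100 uM tamoxifen.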

[2] = Cell Viability - SK-N-SH (AID 435; calls by dose curve;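 note: potency is the fitted concentration of half-maximal effect; compound exposure lasted 40 h at 37 °C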); conditions: SK-N-SH neuroblastoma cell viability qHTS
Method in brief: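 Human neuroblastoma line, 40 h exposure at 37 °C, ATP quantified via luciferase luminescence; DMSO and 100 uM tamoxifen define 0 and 100% inhibition for AC50 fitting.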

[3] = Cell Viability - SH-SY5Y (AID 544); conditions: SH-SY5Y neuroblastoma cell viability; viability change, negative = cytotoxic: at 92.2 µM (top of the series);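 note: cells exposed to compound for 40 hours; 0% = DMSO alone and -100% = 100 µM tamoxifen; nearly all actives have a fitted effect of over 55% in size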
Method in brief: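 Luminescent ATP read-out (CellTiter-Glo) measures loss of viable SH-SY5Y neuroblastoma cells after 40 hr compound exposure at 37 °C. AC50 values derive from standard Hill modelling of qHTS concentration-response data.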

[4] = Cell Viability - LYMP2-001 (AID 921); conditions: LYMP2-001 lymphoblastoid cell viability; series mostly up to 92.2 µM;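 note: 0% = DMSO only and full inhibition = tetraoctylammonium bromide control wells; nearly all actives have a fitted effect of over 70% in size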
Method in brief: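 A lymphoblastoid cell line of human origin was treated with library compounds across a concentration series for 24 hours, and viable cell number was estimated from ATP-driven luciferase light output. Hill modeling gave AC50.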

[5] = Cell Viability - LYMP1-003 - Assay at 40 hr (AID 964); conditions: LYMP1-003 lymphoblastoid viability; series mostly up to 92.2 µM; note: % is set by controls: 0 for no effect and ±100 for the full control effect; nearly all actives have a fitted effect of over 60% in size
Method in brief: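 Cells were seeded at 2500 per well and incubated 5 hr at 37 C. Compounds were added across a concentration series and left 40 hr at 37 C. CellTiter-Glo was added for 30 min at room temperature before luminescence reading.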

[6] = Cell Viability - LYMP2-004 (AID 966); conditions: LYMP2-004 lymphoblastoid cell viability, qHTS; series mostly up to 92.2 µM;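 note: plate controls were DMSO only for no effect and tetraoctylammonium bromide control for full effect; nearly all actives have a fitted effect of over 65% in size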
Method in brief: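 Cells seeded 2500/well, rested 5 hr at 37 C, dosed across a concentration series, incubated 24 hr at 37 C, then CellTiter-Glo added for 30 min at room temperature and luminescence read. Hill fitting gave AC50.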

[7] = Cell Viability - LYMP2-005 (AID 967); conditions: LYMP2-005 lymphoblastoid cell viability; series mostly up to 92.2 µM;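 note: plate controls were DMSO only for no effect and 92 µM tetraoctylammonium bromide control for full effect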
Method in brief: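 Luciferase-based ATP quantitation served as the viability measure in human lymphoblastoid LYMP2-005 cells exposed to test compounds for 24 h at 37 C in complete culture medium. Potency (AC50) was obtained by fitting concentration-response curves with the Hill equation.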

[8] = Cell Viability - LYMP2-015 (AID 971); conditions: LYMP2-015 lymphoblastoid cell viability; series mostly up to 92.2 µM;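 note: 0% = DMSO only and full effect = 92 µM tetraoctylammonium bromide; nearly all actives have a fitted effect of over 55% in size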
Method in brief: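 Luminescent ATP read-out (CellTiter-Glo) served as the viability measure after lymphoblastoid cells were exposed to compounds for 24 hours at 37 C. Concentration-response data were fitted with the Hill equation to give AC50.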

[9] = Cell Viability - LYMP2-021 (AID 974); conditions: LYMP2-021 lymphoblastoid cells viability; series mostly up to 92.2 µM;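 note: compound exposure lasts 24 hours at 37 °C; % is set by controls: 0 for no effect and ±100 for the full control effect; nearly all actives have a fitted effect of over 55% in size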
Method in brief: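 Plate 2500 lymphoblastoid cells per well and incubate 5 hr at 37 C. Add compounds over a concentration range and incubate 24 hr at 37 C. Add CellTiter-Glo, wait 30 min at room temperature, read luminescence.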

[10] = Cell Viability - LYMP2-006 (AID 978); conditions: LYMP2-006 lymphoblastoid cell viability, qHTS; series mostly up to 92.2 µM; note: % is set by controls: 0 for no effect and ±100 for the full control effect; nearly all actives have a fitted effect of over 60% in size
Method in brief: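 In this cytotoxicity screen, the human lymphoblastoid line grew in complete medium with test compounds for 24 hr at 37 C. Cellular ATP served as the viability signal.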

[11] = Cell Viability - LYMP2-010 (AID 981); conditions: LYMP2-010 lymphoblastoid cell viability, qHTS; series mostly up to 92.2 µM; note: % is set by controls: 0 for no effect and ±100 for the full control effect; nearly all actives have a fitted effect of over 55% in size
Method in brief: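 Luminescent ATP signal (CellTiter-Glo) served as the viability read-out. Cells of the human lymphoblastoid line were treated with compound over a concentration range for 24 hours at 37 C, and AC50 values came from Hill-equation modeling.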

[12] = Cell Viability - LYMP2-012 (AID 982); conditions: LYMP2-012 lymphoblastoid cell viability qHTS; series mostly up to 92.2 µM
[13] = Cell Viability - LYMP2-022 (AID 987); conditions: LYMP2-022 lymphoblastoid cell viability; series mostly up to 92.2 µM
Method in brief: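 qHTS: human lymphoblastoid cells 2500/well; 5 hr 37 C; cpd added; 24 hr 37 C; CellTiter-Glo, 30 min RT; luminescence. AC50 via Hill fit; tetraoctylammonium bromide positive ctrl.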

[14] = Cell Viability - LYMP2-024 (AID 988); conditions: LYMP2-024 lymphoblastoid cell viability; series mostly up to 92.2 µM;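 note: plate controls were DMSO only for no effect and 92 µM tetraoctylammonium bromide for full effect; nearly all actives have a fitted effect of over 60% in size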
Method in brief: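 Steps: seed 2500 cells/well, 5 hr 37 C; add compound, 24 hr 37 C; add CellTiter-Glo, 30 min room temperature; read luminescence. AC50 derived by Hill modelling of concentration-dependent ATP loss.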

[15] = target: Thyroid hormone receptor beta (Homo sapiens) (UniProt P10828); test: qHTS assay for small molecule antagonists of thyroid hormone receptor beta signaling (AID 588547; active = well fitted inhibition curve with a large enough effect in the signal ratio, with a control signal flat, not every such curve was filed as active; the % refers to the signal ratio;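 note: cells stimulated with 0.4 nM T3 agonist during compound exposure; % is set by controls: 0 for no effect and ±100 for the full control effect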); conditions: TR-UAS-bla HEK293, beta-lactamase ratio, antagonist mode, 18 h
Method in brief: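 Inhibition of T3-driven (0.4nM final) beta-lactamase reporter activity was measured over 0.59 nM to 92 uM compound after 18 h at 37 C. The cells were GripTite HEK293 TR-UAS-bla in charcoal/dextran-stripped serum, with CCF4 ratio read-out and IC50 from Hill fits.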

[16] = qHTS assay for small molecule activators of the p53 signaling pathway (AID 651743; active = well fitted activation curve with a large enough effect in the signal ratio, not every such curve was filed as active; the % refers to the signal ratio; note: % of control where 0% means no effect); conditions: HCT-116 p53RE-bla, beta-lactamase FRET ratio, 16 h; activation: hits give high values
Method in brief: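 Read-out is fluorescence intensity from the LiveBLAzer B/G FRET substrate, added for 2 hours at room temperature after HCT-116 p53RE-bla cells had been incubated with compounds for 16 hours at 37 C.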

[17] = qHTS assay for small molecule antagonists of the retinoid-related orphan receptor gamma (ROR-gamma) signaling pathway - cell viability counter screen (AID 720652; active = well fitted curve in the direction sought with a large enough effect in the repeat runs; an effect the other way counts as inactive or inconclusive;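 note: compound exposure lasted 16 hr before ATP read; % is set by controls: 0 for no effect and ±100 for the full control effect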); conditions: RORgamma reporter cell line viability counter screen; series mostly up to 92.2 µM
Method in brief: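 Luminescence from CellTiter-Glo after 30 min at room temperature reported cellular ATP as the cytotoxicity measure. Cells were the CHO reporter line with doxycycline-induced ROR-gamma expression, exposed to compound for 16 hr at 37 C.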

[18] = target: Nuclear receptor subfamily 1 group I member 2 (Rattus norvegicus) (UniProt Q9R1A7); test: qHTS assay for small molecule activators of the rat pregnane X receptor (rPXR) signaling pathway (AID 651751; call rule not given here; note: 0% is about no effect); conditions: rPXR reporter cells, luciferase (One-Glo), 24 h
[19] = qHTS assay for small molecule disruptors of the mitochondrial membrane potential - 1 hr assay (AID 651754; calls by dose curve; note: % is set by controls: 0 for no effect and ±100 for the full control effect; nearly all actives have a fitted effect of over 35% in size); conditions: series mostly up to 92.2 µM
Method in brief: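 HepG2, 2,000 cells/well, overnight attachment; cpd or DMSO 1 hr, 37C/5% CO2; Mito-MPS dye 30 min, 37C; fluorescence monomer (490/535) and aggregate (540/590).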

[20] = qHTS assay for small molecule disruptors of the mitochondrial membrane potential - 5 hr assay (AID 651755; calls by dose curve; note: % is set by controls: 0 for no effect and ±100 for the full control effect; nearly all actives have a fitted effect of over 40% in size); conditions: JC-1-type ratio dye; series mostly up to 92.2 µM
Method in brief: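 HepG2, 2,000 cells/well, overnight attach; cpd or DMSO 5 hr, 37C/5% CO2; Mito-MPS 30 min 37C; fluor 490/535 + 540/590 nm.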

Thyroid hormone receptor beta (Homo sapiens), sequence (P10828 whole entry, looked up): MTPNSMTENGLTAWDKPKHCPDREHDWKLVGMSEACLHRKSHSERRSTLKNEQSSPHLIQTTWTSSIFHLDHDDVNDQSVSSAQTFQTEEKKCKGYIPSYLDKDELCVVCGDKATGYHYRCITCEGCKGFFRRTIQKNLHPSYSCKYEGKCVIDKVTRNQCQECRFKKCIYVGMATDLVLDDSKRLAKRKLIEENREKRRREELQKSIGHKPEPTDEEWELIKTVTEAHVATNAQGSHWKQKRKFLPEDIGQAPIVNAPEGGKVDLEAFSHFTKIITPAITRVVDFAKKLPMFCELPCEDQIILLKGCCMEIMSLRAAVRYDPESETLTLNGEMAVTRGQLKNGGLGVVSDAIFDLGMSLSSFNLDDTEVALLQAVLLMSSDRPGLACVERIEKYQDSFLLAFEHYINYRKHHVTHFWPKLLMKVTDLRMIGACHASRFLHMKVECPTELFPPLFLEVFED
Nuclear receptor subfamily 1 group I member 2 (Rattus norvegicus), sequence (Q9R1A7 whole entry, looked up): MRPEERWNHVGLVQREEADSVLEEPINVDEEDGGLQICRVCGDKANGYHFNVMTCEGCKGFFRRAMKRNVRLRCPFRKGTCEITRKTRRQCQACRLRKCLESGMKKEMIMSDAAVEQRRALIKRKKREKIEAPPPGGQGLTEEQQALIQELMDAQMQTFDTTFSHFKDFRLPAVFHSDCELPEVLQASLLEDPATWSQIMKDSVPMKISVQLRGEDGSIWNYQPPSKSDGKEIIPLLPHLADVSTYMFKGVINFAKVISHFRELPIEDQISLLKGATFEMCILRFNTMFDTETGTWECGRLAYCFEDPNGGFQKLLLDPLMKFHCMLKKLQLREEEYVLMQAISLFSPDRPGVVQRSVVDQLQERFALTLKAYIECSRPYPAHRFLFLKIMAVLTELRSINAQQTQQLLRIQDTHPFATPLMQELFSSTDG

CN(C)c1ccc(Cc2ccc(N(C)C)cc2)cc1
inactive: Potency [1] > 92 µM | Potency [2] > 92 µM | Potency [3] | Potency [4] | Potency [5] | Potency [6] | Potency [7] | Potency [8] | Potency [9] | Potency [10] | Potency [11] | Potency [12] | Potency [13] | Potency [14] | activity change % (negative = inhibition) [15] 1.5% | activation [16] 6.8% and -1.08% | Potency [17] | max response [18] 1.5% and 4.81%

Cc1ccc(C(=O)O)cc1[N+](=O)[O-]
inactive: Potency [1] > 92 µM | Potency [2] > 92 µM | Potency [3] | Potency [4] | Potency [5] | Potency [6] | Potency [7] | Potency [8] | Potency [9] | Potency [10] | Potency [11] | Potency [12] | Potency [13] | Potency [14] | activity change % (negative = inhibition) [15] 2.7% | Potency [19] | Potency [20] | Potency [17] | max response [18] 1.55%

Cc1ccc(N)cc1[N+](=O)[O-]
inactive: Potency [1] > 92 µM | Potency [2] > 92 µM | Potency [3] | Potency [4] | Potency [5] | Potency [6] | Potency [7] | Potency [8] | Potency [9] | Potency [10] | Potency [11] | Potency [12] | Potency [13] | Potency [14] | activity change % (negative = inhibition) [15] -24.5% | activation [16] -0.0251% | Potency [19] | Potency [20] | Potency [17] | max response [18] -0.278%

C1CCCNCC1
inactive: Potency [1] > 92 µM | Potency [2] > 92 µM | Potency [3] | Potency [4] | Potency [5] | Potency [6] | Potency [7] | Potency [8] | Potency [9] | Potency [10] | Potency [11] | Potency [12] | Potency [13] | Potency [14] | activity change % (negative = inhibition) [15] -19.9% | Potency [20] | Potency [17] | max response [18] 1.16%

c1ccc(CSCc2ccccc2)cc1
inactive: Potency [1] > 92 µM | Potency [2] > 92 µM | Potency [3] | Potency [4] | Potency [5] | Potency [6] | Potency [7] | Potency [8] | Potency [9] | Potency [10] | Potency [11] | Potency [12] | Potency [13] | Potency [14] | activity change % (negative = inhibition) [15] -5.66% | activation [16] -0.938% | Potency [19] | Potency [20] | Potency [17] | max response [18] -1.32%

O=C(OCc1ccccc1)c1ccccc1O
inactive: Potency [1] > 92 µM | Potency [2] > 92 µM | Potency [3] | Potency [4] | Potency [5] | Potency [6] | Potency [7] | Potency [8] | Potency [9] | Potency [10] | Potency [11] | Potency [12] | Potency [13] | Potency [14] | activity change % (negative = inhibition) [15] -8.64% | activation [16] 1.07% and -2.52% | Potency [19] | Potency [20] | Potency [17] | max response [18] -3.94% and -2.55%

From PubChem BioAssay (NCATS)
